Assay outcomes (PubChem BioAssay)
KB-3-1 cytotox = kills parental KB-3-1 adenocarcinoma cells | KB-3-1 viability, CellTiter-Glo ATP luminescence, 72 h | AID 1347075 | 1.4% of 400,000 active | Potency, µM (titrated, usually from 46.1 µM), most hits filed as cytotoxic; further: on the % scale 0 is the no-effect control and ±100 the full control effect; nearly all actives have a fitted effect of over 60% in size
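Parental KB-3-1 viability, qHTS format: 72 h compound exposure, 37 °C; CellTiter-Glo; media-only wells and DMSO plates as controls; concentration-effect fits on corrected data.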
SW480 rereplic = induces DNA re-replication in SW480 colon adenocarcinoma cells; SW480 DNA re-replication, Hoechst DNA content imaging, 48 h; Potency, µM (doses to about 46.1 µM), without a hit: at the top dose re-replication activation, usual class: activators; 1.8% of 340,000 active; AID 624297; further: % of control where 0% means no effect; nearly all actives have a fitted effect of over 55% in size
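Cells (250 per well) received 23 nL compound or DMSO by pin tool and were kept 48 hr at 37 C, 5% CO2. Nuclei were then stained with Hoechst for 40 min and scanned for DNA content.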
MCF10A rereplic = induces DNA re-replication in MCF 10a normal breast cells. MCF 10A DNA re-replication, Hoechst nuclear intensity, 48 h. Potency, µM (highest dose often 46.1 µM), for inactives: at the top dose activity, positive = re-replication, most hits filed as activators. 2.9% of 350,000 active. AID 624296; further: % of control where 0% means no effect; nearly all actives have a fitted effect of over 50% in size
HT1080NT lethal = kills 2HG-producing HT-1080-NT fibrosarcoma cells. HT-1080-NT fibrosarcoma viability, CellTiter-Glo ATP luminescence, 48 h. Potency, µM (highest dose often 46.1 µM), without a hit: at the highest dose activity, negative = less viability, usual class: cytotoxic. 1.6% of 360,000 active;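 further: NT is the 2HG producing partner of a matched IDH1 knockdown line; 0% = DMSO-treated cells and -100% = media-only wells without cells; nearly all actives have a fitted effect of over 55% in size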
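HT-1080-NT; 750 cells/well; 5% FBS RPMI; 48 h compound, 37 degrees C; CellTiter-Glo luminescence; curve fitting and curve-class assignment.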
KB-V1 MDR tox = kills drug-selected multidrug resistant KB-V1 cells. KB-V1 MDR cells viability, CellTiter-Glo, 72 h. 3.4% of 400,000 active. Potency, µM (doses to about 46.1 µM), hits mostly cytotoxic; further: on the % scale 0 is the no-effect control and ±100 the full control effect; nearly all actives have a fitted effect of over 60% in size
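Readout: CellTiter-Glo luminescence, 10 min after addition. Cells: KB-V1 MDR subline, 72 h at 37 degrees C with compound. Analysis: corrected, normalized data fitted to concentration-effect curves.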
HT1080 IDH1KD tx = toxicity to HT-1080 IDH1 knockdown cells (counter line); HT-1080 IDH1 knockdown viability, ATP luminescence, 48 h; Potency, µM (titrated, usually from 46.1 µM), without a hit: at the top dose activity, negative = toxicity, actives largely listed as cytotoxic; 2% of 360,000 active; AID 686971;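 further: 0% = DMSO wells and -100% = cell-free medium wells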
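Using the IDH1-knockdown HT-1080 line run in the same batch and compound series as the NT line, viability after 48 h at 37 °C was determined by CellTiter-Glo luminescence and expressed as % activity.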
* = called active by the depositor; i = inactive; ? = inconclusive; nt = no result given; [ ] = another dose, or the depositor's remark. Most compounds without a hit are left out; they make up all but 7.9% or so of the library. The call rests on the fitted dose curve; in most records, active means well fitted curve in the direction sought with a large enough effect; inconclusive means small, poorly fitted or top-dose-only effect, or another doubt; inactive means no such curve, though single readings can be large; an effect the other way counts as inactive or inconclusive. Potency means the concentration at half of the fitted maximal effect.

SMILES	KB-3-1 cytotox	SW480 rereplic	MCF10A rereplic	HT1080NT lethal	KB-V1 MDR tox	HT1080 IDH1KD tx
COc1ccc(-n2nc(C(=O)O)cc2-c2ccccc2)cc1	i	-14%	7%	-2%	i	-1%
CCOC(=O)Cc1c(C)nc2c(-c3ccc(Cl)cc3)c(C)nn2c1C	i	?	23µM*	-14%	?	2%
CCC/C=C1/CCCOC(C(=O)NCc2ccc(C)o2)(C(F)(F)F)C1 (configuration not stated)	i	?	?	?	i	-4%
COc1ccc(Nc2nc(-c3ccc(C)cc3)nc3ccccc23)c(OC)c1	i	nt	nt	nt	i	nt
O=C(NCc1ccccn1)C1CCCN(S(=O)(=O)c2cc(Cl)ccc2Cl)C1 (configuration not stated)	?	?	0.73µM*	5.8µM*	0.73µM*	5.8µM*
Cc1nnc(NC(=O)C2CCN(S(=O)(=O)c3ccc(F)c(F)c3)CC2)o1	?	-6%	-1%	2%	i	6%
Cc1[nH]c2ccccc2c(=O)c1C(=O)/C=C/c1ccccc1	?	?	12µM*	-4%	15µM*	?
CN(C)c1nc(-c2cn(CCC#N)c3ccccc23)cs1	i	1%	20%	?	i	26µM*
COc1cc(OC)c(C2=Nc3ccc(Br)cc3C(c3ccccc3)N2CC(=O)NN)cc1OC (configuration not stated)	i	-9%	2.9µM*	6%	i	4%
CCC1CCCCN1CCCNC(=O)c1ccc(CS(=O)(=O)c2ccccc2OC)o1 (configuration not stated)	i	3%	-3%	11%	i	13%
CS(=O)(=O)N(CC(=O)NC1CCCC1)Cc1ccc(Cl)cc1	i	-4%	2%	8%	15µM*	-1%
O=[N+]([O-])c1cnn(-c2nc(-c3ccco3)cc(C(F)(F)F)n2)c1	i	18µM*	15%	24%	i	13%
COc1ccc(-c2cc(CNc3nc(NCc4ccccc4OC)nc4ccsc34)on2)cc1	i	nt	nt	18µM*	i	15µM*
CC(C)c1ccc(NC(=O)C2Cc3c(-c4ccco4)ccnc3O2)cc1 (configuration not stated)	i	nt	nt	?	21µM*	?
O=C(C[n+]1csc2ccccc21)c1ccccc1	i	nt	nt	nt	i	nt
COc1ccccc1CNC(=O)C1(C)CCN1C(=O)Cc1ccc(-c2ccccc2)cc1 (configuration not stated)	?	nt	nt	?	i	?
CC(C)CCn1c(Sc2nc3ccccc3o2)nc2c1c(=O)[nH]c(=O)n2C	i	?	?	8%	15µM*	1%
CC1(C)CC(=O)C(N=Nc2ccc(F)cc2)=C(O)C1	i	4%	4%	4%	i	6%
CCNc1ccc(C(=O)OCC)cc1NC(=O)c1cccc(S(=O)(=O)N(C)c2ccccc2)c1	i	1%	1%	14%	i	14%
O=C(O)COc1ccc(/C=C2\SC(=Nc3ccccc3)N(c3ccccc3)C2=O)cc1	i	2%	16%	-3%	i	12%
COc1ccc(N2C(=O)Cc3cc(OC)c(OC)cc3C2c2ccc(F)cc2)cc1 (configuration not stated)	i	nt	nt	nt	i	nt
CCOC(=O)/C(=C\c1ccccc1)C(=O)CCN1CCOCC1	i	0%	21µM*	6%	?	7%
COc1cccc(C(=O)Nc2ccc(-c3nc4ccccc4[nH]3)cc2)c1	i	nt	nt	nt	i	nt
CCCn1c2ccccc2c2cnn(CC(=O)N3CCOCC3)c(=O)c21	i	9%	-9%	0%	i	-3%
Cc1cc(Cl)n2nc(C)c(-c3ccc(Cl)cc3)c2n1	i	?	16µM*	?	i	18µM*
SMILES	KB-3-1 cytotox	SW480 rereplic	MCF10A rereplic	HT1080NT lethal	KB-V1 MDR tox	HT1080 IDH1KD tx
O=C(CNCc1ccc(Cl)cc1)Nc1ccc(C(=O)N2CCCCC2)cc1	i	-7%	0%	-4%	i	-14%
COc1cc(Cl)ccc1OCc1cc(C(=O)N2C[C@]3(C)C[C@H]2CC(C)(C)C3)no1	nt	7%	21µM*	0%	nt	-27%
COc1ccc(-c2oc3ncn(CCN4CCOCC4)c(=N)c3c2-c2ccc(OC)cc2)cc1	?	?	13µM*	?	?	?
COC(=O)c1ccc(NS(=O)(=O)c2ccc3[nH]c4c(c3c2)CCCCC4)cc1	?	nt	nt	nt	23µM*	nt
COc1cccc(N(CC(=O)Nc2ccc3c(c2)OCO3)S(=O)(=O)c2ccccc2)c1	i	16%	9%	-13%	16µM*	-10%
COc1ccc(CCNC(=O)c2cccc(-n3c(C)nc4cccnc43)c2)cc1OC	i	nt	nt	nt	i	nt
Nc1c(C(=O)Nc2ccccc2)c2nc3ccccc3nc2n1-c1ccc(O)cc1	i	7.3µM*	15µM*	?	i	?
CCN(Cc1ccccc1)c1cc2c(c3c1ccn3C)C1CCC2C1 (configuration not stated)	i	nt	nt	0%	i	-6%
CC1CCN(C(=O)c2cc3c(=O)n(C)c4cc(Cl)ccc4c3s2)CC1	i	nt	nt	nt	i	nt
COc1ccc([N+](=O)[O-])cc1NC1CCN(C(=O)c2cccs2)CC1	i	1%	5%	-10%	i	-11%
Fc1ccc(-n2ncc3c(N4CCN(c5ccccc5F)CC4)ncnc32)cc1	?	nt	nt	nt	i	nt
O=C/C=C/c1c(-c2ccccc2)cc2oc3ccccc3cc1-2	?	?	8.2µM*	-29%	?	21µM*
O=C(c1ccccc1F)N1CCN(Cc2cccc(Cl)c2)CC1	i	0%	0%	-3%	21µM*	5%
CCN1CCN(c2cc(C)c3cc(NC(=S)N4CCCC(C)C4)ccc3n2)CC1 (configuration not stated)	?	?	5%	?	?	16µM*
CCCCn1c(SCC(=O)NCc2ccc(C)cc2)nc2c(sc3ccccc32)c1=O	i	nt	nt	nt	?	nt
Cc1cc(C)c2cccnc2c1O	i	nt	nt	nt	i	nt
CC(C)(C)NC(=O)c1cccc(NC(=O)CSc2ccc(Cl)cc2)c1	?	-147%	-3%	-1%	15µM*	-10%
O=C(NNC(=O)c1cc(Cl)ccc1O)c1cccc(S(=O)(=O)N2CCOCC2)c1	?	?	8%	-22%	i	?
Nc1nc(N)c2c(OCc3ccc(C(F)(F)F)cc3)cccc2n1	?	nt	nt	nt	i	nt
